Source: PubChem BioAssay (NCATS)
Results filed as inconclusive are left out. Active and inactive are the calls of the source. Calls come from the whole dose curve; as a rule, active = well fitted cell-killing curve with a large enough effect; inconclusive = small, poorly fitted or top-dose-only effect; inactive = flat fitted curve, though single readings scatter.

Assay: NCATS anti-infectives library activity on HEK293 viability as a counter-qHTS vs the C. elegans viability qHTS (AID 1745854)
Settings: HEK293 viability counter-screen; series mostly up to 41.8 µM
Excerpt: Assay Development and Screening Technology Laboratory (ADST)
National Center for Advancing Translational Sciences (NCATS), Rockville, MD
National Institute of Health (NIH), Bethesda, Maryland
Caenorhabditis elegans has helped elucidate the evolutionarily conserved genetics underlying pathways and cellular processes implicated in human disease and may be ideally positioned to reveal novel pharmacological properties of exiting drugs. The organism's short life cycle and microscopic size is applicable to the technical requirements of high-throughput screening. Here a quantitative high-throughput screening (qHTS)-based forward chemical biology platform has been developed using C. elegans. 384-well microtiter plate laser scanning cytometry was used in the rapid detection and quantification of the fluorescent protein-encoded phenotype to score worm viability. In a proof-of-concept study, the pharmacological qHTS profile obtained from a library of 643 anti-infective compounds.
1. Inglese, J., Auld, D. S., Jadhav, A., Johnson, R. L., Simeonov, A., Yasgar, A., Zheng, W., and Austin, C. P. (2006) Quantitative high-throughput screening: A titration-based approach that efficiently identifies biological activities in large chemical libraries, P Natl Acad Sci USA 103, 11473-11478.
2. Auld, D. S., Johnson, R. L., Zhang, Y. Q., Veith, H., Jadhav, A., Yasgar, A., Simeonov, A., Zheng, W., Martinez, E. D., Westwick, J. K., Austin, C. P., and Inglese, J. (2006) Fluorescent protein-based cellular assays analyzed by laser-scanning microplate cytometry in 1536-well plate format, Method Enzymol 414, 566-589.
3. Zuck, P., Lao, Z., Skwish, S., Glickman, J. F., Yang, K., Burbaum, J., and Inglese, J. (1999) Ligand-receptor binding measured by laser-scanning imaging, Proc Natl Acad Sci U S A 96, 11122-11127.
PROTOCOL TABLE (as described by Inglese J, Shamu CE and Guy RK. 2007)
SEQUENCE No. (e.g., 1, 2, 3, etc.); […] (e.g., C. elegans, Compounds, Incubation, Read, etc.); VALUE and DESCRIPTION.
1. Compounds. Library compounds and digitonin control added at 25 nL per well to 7 assay ready 1536-well Greiner white/solid bottom high base, TC plates and two DMSO control plates, transferred by Echo acoustic dispenser.
2. Cells. Seed 1500 HEK293 per well in 6 uL into assay ready Greiner 1536-well plates.
3. Incubation. Incubate plated cells with compounds at 37C in 5% CO2, 95% RH for 24 hr.
4. Reagent. Add 4 uL of CellTiter-Glo reagent from Promega per well of Greiner 1536-well plates with BioRAPTR FRD.
5. Incubation. Incubate treated cells at room temperature for 10 min., protect from light.
6. Detector. CellTiter-Glo luminescence measured using CCD-based camera (Viewlux) with settings as follows: Exposure, 1 sec; Gain, High; Speed, Slow; Binning, 2X.
NOTES (numbers refer to Sequence numbers above; values are from representative experiments)
1. NIH Anti-Infectives library pre-dispensed into 7 assay ready 1536-well Greiner white/solid bottom high base, TC plates with Echo 555 acoustic dispenser. Most compounds dispensed at 10 mM high concentration and plated in 7-pt 1:5 inter-plate titration at 25 nl / well for a final assay concentration range of 41.7 uM - 2.7 nM. Two 1536-well Greiner assay plates of DMSO plated as screening controls to be read at the beginning and the end of the screen. Controls included DMSO vehicle control added at 25 nl/well to each well of column 1 and […] (83.3 uM final assay concentration), and Digitonin titrated 1:2 at 25 nl/ well to column 4 in duplicate for a final assay concentration range of 83.3 uM - 2.5 nM.
2. HEK293 cells grown for 48 hr in one T175 culture flask in DMEM high glucose media supplemented with 10% FBS and 1% Pen/Strep antibiotic. Cells trypsinized and diluted in 10 ml supplemented media, strained through 40 µm cell strainer, and diluted to a total volume of 40 ml with supplemented media. […]

SMILES	outcome
COc1cccc2c1c(O)c(C(=O)N(C)c1ccc(C(F)(F)F)cc1)c(=O)n2C	inactive
COc1cnc(-n2cnc(C)n2)c2[nH]cc(C(=O)C(=O)N3CCN(C(=O)c4ccccc4)CC3)c12	inactive
CCCCOc1nc(N)c2c(n1)N(Cc1cccc(CN3CCCC3)c1)CC(=O)N2	inactive
Cc1cc(OCCN2CCOCC2)nn1-c1ccc2ccccc2c1	inactive
COC(=O)C1=CO[C@@H](O[C@@H]2O[C@H](CO)[C@@H](O)[C@H](O)[C@H]2O)[C@@H]2C(CO)=CC[C@H]12	inactive
Cc1noc2c1-c1ccccc1C(c1ccc(Cl)cc1)=N[C@H]2CC(N)=O	inactive
O=C(O)c1cc(C(F)(F)F)ccc1N1CC[C@H](OCc2ccccn2)C1	inactive
NCCCCN(Cc1nc2ccccc2[nH]1)[C@H]1CCCc2cccnc21	inactive
Fc1ccccc1-c1nc2ccn(Cc3ccc(-c4ccc(C(F)(F)F)cc4C(F)(F)F)nn3)cc-2n1	inactive
CCCC(C(=O)O)c1c(C)nc2ccc(Cl)cc2c1-c1ccccc1 (configuration not stated)	inactive
CCc1nn(CCO)c(CC)c1Oc1cc(C#N)cc(C#N)c1	inactive
OCC1=C[C@@H](O)[C@@H]2C=CO[C@@H](O[C@@H]3O[C@H](CO)[C@@H](O)[C@H](O)[C@H]3O)[C@H]12	inactive
